Measured values: PubChem BioAssay (Tox21)
Where “and” joins values, the source holds several entries; their conditions need not be identical. Equal entries are not always repeated. Records with an inconclusive call do not appear. Calls of active or inactive are those of the source. Unless noted, the call rests on the fitted dose curve; in most records, active means well fitted curve in the direction sought with a large enough effect in the repeat runs; inconclusive means weak or mixed curves; inactive means no such curve, though single readings can be large; an effect the other way counts as inactive or inconclusive.

Key:
[1] = qHTS assay for small molecule disruptors of the mitochondrial membrane potential (AID 720635); further: potency means the concentration at half of the fitted maximal effect
Method in brief: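 HepG2 cells (2,000/well) attached overnight at 37C, then took compound for 1 hr at 37C, 5% CO2. Mito-MPS dye was added for 30 min; fluorescence was read at 490/535 nm (monomers) and 540/590 nm (aggregates).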

[2] = qHTS assay to test for compound auto fluorescence at 535 nm (green) in HepG2 cells (AID 720675)
[3] = qHTS assay to test for compound auto fluorescence at 460 nm (blue) in HEK293 cell free culture (AID 720681)
Method in brief: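 Test compounds were pinned into cell-free culture medium (DMEM with 10% FBS) and fluorescence was read directly at Ex/Em 405/460 nm. Signals were expressed as fluorescence equivalents of triamterene, with DMSO vehicle as control.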

[4] = qHTS assay to test for compound auto fluorescence at 535 nm (green) in HepG2 cell free culture (AID 720686)
[5] = qHTS assay for identifying genotoxic compounds that show differential cytotoxicity against isogenic chicken DT40 cell lines with known DNA damage response pathways - wild type cell line (AID 743012); further: nearly all actives have a fitted effect of over 60% in size; further: potency means the concentration at half of the fitted maximal effect
Method in brief: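 First, wild type DT40 cells were plated at 300 per well and equilibrated about 0.5 h at 37 C/5% CO2. Next, compounds in DMSO were added and exposure lasted 40 h. Finally, CellTiter-Glo was added for 30 min at room temperature and luminescence recorded.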

[6] = qHTS assay for identifying genotoxic compounds that show differential cytotoxicity against isogenic chicken DT40 cell lines with known DNA damage response pathways - Rad54/Ku70 mutant cell line (AID 743015); further: nearly all actives have a fitted effect of over 60% in size; further: potency means the concentration at half of the fitted maximal effect
[7] = qHTS assay to identify small molecule antagonists of the androgen receptor (AR) signaling pathway - cell viability counter screen (AID 743033; further: nearly all actives have a fitted effect of over 45% in size; further: potency means the concentration at half of the fitted maximal effect)
[8] = qHTS assay to identify small molecule antagonists of the thyroid receptor (TR) signaling pathway - cell viability counter screen (AID 743064); further: nearly all actives have a fitted effect of over 50% in size; further: potency means the concentration at half of the fitted maximal effect
Method in brief: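 CellTiter-Fluor readout, 30 min at 37 °C/5% CO2, following 23.5 h incubation of GH3.TRE-Luc cells with test compound and 1 nM T3 (final).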

[9] = qHTS assay to identify small molecule antagonists of the estrogen receptor alpha (ER-alpha) signaling pathway using the BG1 cell line - cell viability counter screen (AID 743081);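 further: compound given together with 17beta-estradiol as the ER stimulus; series mostly up to about 70 µM; nearly all actives have a fitted effect of over 45% in size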
[10] = qHTS assay to identify small molecule that activate the aryl hydrocarbon receptor (AhR) signaling pathway - cell viability counter screen (AID 743086); further: nearly all actives have a fitted effect of over 45% in size; further: potency means the concentration at half of the fitted maximal effect
Method in brief: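 HepG2-AhR-luc (HG2L7.5c1) cells, 4000/well, were preincubated 5 h at 37C, exposed to compound in qHTS format for 24 hr at 37C, then given CellTiter-Fluor for 30 min; viability was read as fluorescence in the reporter wells.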

[11] = qHTS assay to identify small molecule agonists of the peroxisome proliferator-activated receptor delta (PPARd) signaling pathway - cell viability counter screen (AID 743211); further: nearly all actives have a fitted effect of over 55% in size; further: potency means the concentration at half of the fitted maximal effect
Method in brief: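 In the same wells used for beta-lactamase reporter measurement, cytotoxicity is scored by CellTiter-Glo. HEK293H PPARd-bla cells receive compound for 17 h at 37C following a 5 h settling period.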

[12] = qHTS assay to identify small molecule antagonists of the farnesoid-X-receptor (FXR) signaling pathway - cell viability counter screen (AID 743221; active means well fitted cell-killing curve with a large enough effect in the repeat runs, not every such curve was filed as active; further: nearly all actives have a fitted effect of over 50% in size; further: potency means the concentration at half of the fitted maximal effect)
Method in brief: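 Here viability was scored by luminescence after CellTiter-Glo addition to wells already read for beta-lactamase. Prior treatment: compound plus CDCA (50 uM final), 16 h, 37 C, HEK 293T FXR-bla cells.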

[13] = qHTS assay to identify small molecule agonists of the progesterone receptor (PR) signaling pathway - cell viability counter screen (AID 1346799; calls by dose curve; further: nearly all actives have a fitted effect of over 45% in size; further: potency means the concentration at half of the fitted maximal effect)
Method in brief: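 Multiplexed viability read: CellTiter-Glo luminescence, 30 min RT, following LiveBLAzer FRET measurement on PR-UAS-bla HEK293T cells exposed to compounds 16 hr.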

[14] = molecular target: Thyrotropin-releasing hormone receptor (Homo sapiens) (UniProt P34981); experiment: qHTS assay to identify small molecule antagonists of the thyrotropin-releasing hormone receptor (TRHR) signaling pathway (AID 1346877; active means well fitted inhibition curve with a large enough effect in the repeat runs, not every such curve was filed as active; further: series mostly up to about 51 µM)
Chain of Thyrotropin-releasing hormone receptor (Homo sapiens) (P34981 whole entry, looked up): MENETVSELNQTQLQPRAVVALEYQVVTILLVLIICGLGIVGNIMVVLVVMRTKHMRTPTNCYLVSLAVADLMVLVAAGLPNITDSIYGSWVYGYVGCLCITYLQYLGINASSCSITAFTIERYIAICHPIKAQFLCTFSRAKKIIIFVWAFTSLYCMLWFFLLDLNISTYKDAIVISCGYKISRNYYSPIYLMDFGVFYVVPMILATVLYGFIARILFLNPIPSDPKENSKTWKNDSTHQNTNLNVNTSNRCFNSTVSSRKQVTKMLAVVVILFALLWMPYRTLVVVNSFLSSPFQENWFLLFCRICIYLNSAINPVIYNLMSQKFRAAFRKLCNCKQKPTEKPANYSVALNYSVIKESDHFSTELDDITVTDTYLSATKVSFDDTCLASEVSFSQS
Method in brief: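 Following an 18 h incubation at 37 °C and a 2 h calcium dye load, TRHR-HEK293 cells were exposed to compound (5 min, room temperature) and challenged with TRH, 1 nM final.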

[15] = qHTS assay to identify aromatase inhibitors - cell viability counter screen (AID 743084);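 further: cells stimulated with testosterone during compound exposure; nearly all actives have a fitted effect of over 55% in size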; further: potency means the concentration at half of the fitted maximal effect
[16] = molecular target: Peroxisome proliferator-activated receptor delta (Homo sapiens) (UniProt Q03181); experiment: qHTS assay to identify small molecule antagonists of the peroxisome proliferator-activated receptor delta (PPARd) signaling pathway (AID 743215; active means well fitted inhibition curve with a large enough effect in the signal ratio in the repeat runs, not every such curve was filed as active; the % refers to the signal ratio;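 further: cells stimulated with agonist L165041 at 300 nM final during compound exposure; series mostly up to about 62 µM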)
Chain of Peroxisome proliferator-activated receptor delta (Homo sapiens) (Q03181 whole entry, looked up): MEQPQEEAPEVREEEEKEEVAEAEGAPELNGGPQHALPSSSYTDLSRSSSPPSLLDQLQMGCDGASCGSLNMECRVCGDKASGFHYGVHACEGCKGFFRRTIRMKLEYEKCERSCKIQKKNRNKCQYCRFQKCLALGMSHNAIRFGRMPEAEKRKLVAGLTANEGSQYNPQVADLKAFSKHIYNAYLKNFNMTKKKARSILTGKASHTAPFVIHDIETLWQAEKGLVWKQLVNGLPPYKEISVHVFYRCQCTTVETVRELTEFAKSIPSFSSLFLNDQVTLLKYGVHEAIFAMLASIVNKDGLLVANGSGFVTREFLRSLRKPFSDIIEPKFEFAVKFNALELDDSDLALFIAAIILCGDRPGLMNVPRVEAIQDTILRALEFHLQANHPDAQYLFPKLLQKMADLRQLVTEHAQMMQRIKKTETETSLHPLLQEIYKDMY
Method in brief: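 HEK293H UAS-bla, PPARd; agonist L165041 300 nM final with cpd in DMSO; 37 C 17 h; FRET substrate, RT 2 h; fluorescence intensity.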

[17] = molecular target: Estrogen receptor beta (Homo sapiens) (UniProt Q92731); experiment: qHTS assay to identify small molecule antagonists of the estrogen receptor beta (ER-beta) signaling pathway (AID 1259378; active means well fitted inhibition curve with a large enough effect in the signal ratio in the repeat runs, not every such curve was filed as active; the % refers to the signal ratio; further: potency means the concentration at half of the fitted maximal effect)
Chain of Estrogen receptor beta (Homo sapiens) (Q92731 whole entry, looked up): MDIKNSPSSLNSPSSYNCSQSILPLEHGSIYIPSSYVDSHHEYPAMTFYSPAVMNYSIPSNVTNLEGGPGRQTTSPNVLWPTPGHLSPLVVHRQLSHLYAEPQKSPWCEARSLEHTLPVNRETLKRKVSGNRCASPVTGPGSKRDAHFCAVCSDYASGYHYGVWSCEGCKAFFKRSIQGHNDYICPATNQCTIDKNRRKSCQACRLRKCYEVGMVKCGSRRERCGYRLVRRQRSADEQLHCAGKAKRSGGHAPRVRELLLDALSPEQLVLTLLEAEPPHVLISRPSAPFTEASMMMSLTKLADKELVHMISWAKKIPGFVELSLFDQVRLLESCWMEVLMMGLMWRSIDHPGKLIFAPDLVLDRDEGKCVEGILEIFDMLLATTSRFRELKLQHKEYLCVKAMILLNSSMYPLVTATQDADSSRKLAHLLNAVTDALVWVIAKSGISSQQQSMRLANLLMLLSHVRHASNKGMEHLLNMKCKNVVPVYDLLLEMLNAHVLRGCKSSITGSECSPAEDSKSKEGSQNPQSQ
Method in brief: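 ER-beta-UAS-bla HEK293T (GripTite) cells in 2% charcoal-stripped FBS medium were preincubated 6 hr at 37C, dosed with compound, then stimulated with 1 nM E2 (final) for 16 hr; beta-lactamase reporter read by B/G FRET fluorescence after 2 hr substrate loading.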

[18] = molecular target: Androgen receptor (Homo sapiens) (UniProt P10275); experiment: qHTS assay to identify small molecule agonists of the androgen receptor (AR) signaling pathway in the presence of an antagonist (AID 1259381; calls by dose curve; further: nearly all actives have a fitted effect of over 15% in size)
Chain of Androgen receptor (Homo sapiens) (P10275 whole entry, looked up): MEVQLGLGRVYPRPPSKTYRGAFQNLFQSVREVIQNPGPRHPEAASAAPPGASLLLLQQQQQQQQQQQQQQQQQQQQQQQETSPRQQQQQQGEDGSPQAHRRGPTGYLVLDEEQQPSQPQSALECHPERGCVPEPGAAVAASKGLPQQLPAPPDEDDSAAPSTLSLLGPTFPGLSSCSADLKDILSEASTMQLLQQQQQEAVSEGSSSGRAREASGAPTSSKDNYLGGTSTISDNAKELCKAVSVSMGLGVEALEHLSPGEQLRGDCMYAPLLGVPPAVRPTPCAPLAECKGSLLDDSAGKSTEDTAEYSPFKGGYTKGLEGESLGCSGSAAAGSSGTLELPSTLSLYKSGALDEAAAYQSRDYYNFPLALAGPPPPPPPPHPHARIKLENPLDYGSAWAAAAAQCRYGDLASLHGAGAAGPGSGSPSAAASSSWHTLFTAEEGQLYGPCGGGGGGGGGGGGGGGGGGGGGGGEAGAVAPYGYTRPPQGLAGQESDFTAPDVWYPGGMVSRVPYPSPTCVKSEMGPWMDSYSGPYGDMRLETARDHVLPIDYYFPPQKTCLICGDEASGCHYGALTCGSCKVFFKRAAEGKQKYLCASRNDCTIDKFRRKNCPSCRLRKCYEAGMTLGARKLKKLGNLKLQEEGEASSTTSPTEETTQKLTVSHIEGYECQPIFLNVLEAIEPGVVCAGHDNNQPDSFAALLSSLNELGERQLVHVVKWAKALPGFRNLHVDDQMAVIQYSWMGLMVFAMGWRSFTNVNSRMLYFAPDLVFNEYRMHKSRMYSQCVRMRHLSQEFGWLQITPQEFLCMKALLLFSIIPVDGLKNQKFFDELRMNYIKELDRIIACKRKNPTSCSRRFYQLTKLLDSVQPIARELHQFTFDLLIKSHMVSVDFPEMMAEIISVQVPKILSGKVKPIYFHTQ
Method in brief: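 Test compounds at 15 concentrations were incubated for 16hr with MDA-kb2 reporter cells in presence of 3.0uM nilutamide (final). Signal: ONE-Glo luciferase luminescence.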

[19] = qHTS assay for small molecule activators of the heat shock response signaling pathway (AID 743210; active means well fitted activation curve with a large enough effect in the signal ratio in the repeat runs, with a control signal flat, not every such curve was filed as active; the % refers to the signal ratio;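 further: HeLa cells with beta-lactamase reporter driven by heat shock elements; series mostly up to about 63 µM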)
Method in brief: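 Reporter gene assay: HeLa cells stably bearing an HSE-bla construct, compound treatment 5 h at 37 C, LiveBLAzer substrate 2.5 h at RT, fluorescence intensity.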

[20] = molecular target: Progesterone receptor (Homo sapiens) (UniProt P06401); experiment: qHTS assay to identify small molecule antagonists of the progesterone receptor (PR) signaling pathway (AID 1346795; active means well fitted inhibition curve with a large enough effect in the signal ratio in the repeat runs, not every such curve was filed as active; the % refers to the signal ratio; further: potency means the concentration at half of the fitted maximal effect)
Chain of Progesterone receptor (Homo sapiens) (P06401 whole entry, looked up): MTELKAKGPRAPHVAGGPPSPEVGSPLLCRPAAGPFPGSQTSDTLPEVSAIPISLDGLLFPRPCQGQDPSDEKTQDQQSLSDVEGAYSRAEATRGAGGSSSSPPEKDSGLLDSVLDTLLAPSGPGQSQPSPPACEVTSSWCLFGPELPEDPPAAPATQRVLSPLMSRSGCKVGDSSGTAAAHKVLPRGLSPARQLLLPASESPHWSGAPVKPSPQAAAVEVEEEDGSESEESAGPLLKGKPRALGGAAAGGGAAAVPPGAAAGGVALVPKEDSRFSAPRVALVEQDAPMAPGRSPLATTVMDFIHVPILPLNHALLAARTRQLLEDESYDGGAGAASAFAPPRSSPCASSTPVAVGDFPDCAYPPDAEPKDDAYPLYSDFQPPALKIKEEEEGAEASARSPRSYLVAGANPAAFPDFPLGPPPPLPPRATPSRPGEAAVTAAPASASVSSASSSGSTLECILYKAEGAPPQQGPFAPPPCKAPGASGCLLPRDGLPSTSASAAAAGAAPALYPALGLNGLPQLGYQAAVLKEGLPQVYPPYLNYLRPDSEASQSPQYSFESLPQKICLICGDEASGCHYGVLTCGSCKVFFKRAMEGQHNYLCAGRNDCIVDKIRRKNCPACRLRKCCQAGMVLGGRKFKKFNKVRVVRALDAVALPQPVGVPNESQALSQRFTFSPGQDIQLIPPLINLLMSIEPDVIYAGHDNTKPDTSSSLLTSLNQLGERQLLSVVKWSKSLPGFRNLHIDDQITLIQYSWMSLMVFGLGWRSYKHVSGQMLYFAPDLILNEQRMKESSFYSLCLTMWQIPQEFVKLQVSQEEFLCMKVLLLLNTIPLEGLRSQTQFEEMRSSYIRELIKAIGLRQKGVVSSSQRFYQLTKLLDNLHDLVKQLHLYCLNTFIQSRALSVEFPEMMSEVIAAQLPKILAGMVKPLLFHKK
Method in brief: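 Stimulus R5020 at 1 nM final; cells HEK293T PR-UAS-bla; medium with 2% charcoal-stripped FBS; compound exposure 16 hr at 37C, 5% CO2; detection by FRET beta-lactamase substrate, 2 hr, room temperature.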

Measured: Potency

OCC(c1ccc(Cl)cc1)c1ccc(Cl)cc1
active: [1] 27.3 µM | [5] 13.7 µM | [6] 15.4 µM | [7] 43.6 µM | [8] 61.1 µM
not listed: [15] | [16] | [17] | [18] | [19] | [20]
inactive: all other assays above

ClC1=C(Cl)[C@]2(Cl)[C@@H]3[C@@H](Cl)[C@H]4O[C@H]4[C@@H]3C1(Cl)C2(Cl)Cl
active: [1] 27.3 µM | [5] 61.1 µM | [6] 61.1 µM | [11] 54.9 µM
inactive: [2] | [4] | [7] | [9] | [15] | [10] | [16] | [12] | [17]

Cc1nnc2n1-c1sc(CCc3ccc(CC(C)C)cc3)cc1C(c1ccccc1Cl)=NC2C (configuration not stated)
inactive: [2] | [3] | [4] | [7] | [15] | [10] | [14]
active: [1] 21.1 µM | [5] 11.9 µM | [6] 13.3 µM | [8] 15 µM | [11] 29.8 µM

O=C(c1ccccc1)C(Cl)Cl
inactive: [18] | [13] | [14]

Cc1cc(C(C)(C)c2ccc(O)c(C)c2)ccc1O
active: [1] 6.53 µM
inactive: [2] | [3] | [4] | [5] | [8] | [9] | [19] | [12] | [18]

C[C@]12CC[C@@H](O)C[C@@H]1CC[C@@H]1[C@@H]2CC[C@]2(C)C(=O)CC[C@@H]12
active: [13] 68.6 µM

O=C1C(I)=CC(=C(c2cc(I)c(O)c(I)c2)c2ccccc2C(=O)O)C=C1I
inactive: [2] | [3] | [5] | [7] | [9] | [15] | [10] | [19] | [16] | [12]
active: [1] 8.41 µM and 4.22 µM | [20] 29.8 µM

COc1ccc(C(c2ccc(OC)cc2)C(Cl)(Cl)Cl)cc1
active: [1] 13.7 µM | [5] 19.2 µM | [6] 39.2 µM | [8] 36.2 µM
inactive: [2] | [3] | [4] | [9] | [10] | [12] | [14]

Brc1ccc(Br)c(Br)c1
inactive: [19]

CO/C=C(/C(=O)OC)c1ccccc1Oc1cc(Oc2ccccc2C#N)ncn1
active: [1] 2.31 µM | [5] 0.0731 µM | [6] 0.312 µM | [7] 18.5 µM | [8] 33.6 µM | [15] 58.1 µM | [10] 37.6 µM
inactive: [2] | [3] | [4] | [19] | [18] | [14]

CN1CSC(=S)N(C)C1
active: [5] 6.08 µM and 5.43 µM | [6] 6.08 µM and 4.84 µM | [7] 5.47 µM and 3.46 µM | [8] 30.5 µM | [15] 10.8 µM and 27.2 µM | [11] 3.87 µM | [12] 12.3 µM | [17] 24.2 µM | [20] 19.2 µM and 8.61 µM | [13] 24.3 µM
inactive: [1] | [3] | [4] | [9] | [14]

Fc1c(F)c(F)c(Br)c(F)c1F
inactive: [16]

Cc1ccccc1N=O
inactive: [16]

C=CC(=O)OCCCC
inactive: [16]

C=CC(=O)OCCCCCCCC(C)C
inactive: [17]

Nc1ccc(Cl)cc1Cl
inactive: [19]

Cc1cccc([N+](=O)[O-])c1C
inactive: [16]

Clc1ccccc1-c1ccccc1Cl
active: [1] 19.6 µM
not listed: [14] | [15] | [17] | [18]
inactive: all other assays above
